Compound activity: PubChem BioAssay, National Center for Advancing Translational Sciences (NCATS)
IL-1B inflam inh: inflammasome signaling inhibition, IL-1 beta readout | 4.7% of 360,000 active | activity change, % at 57.5 µM | AID 743279 | THP-1 LPS/ATP IL-1B secretion, AlphaLISA, 16 h; hits give low values; in the data active = activity change below about -50%; inconclusive = mostly about -30% to -49%
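Secreted IL-1B measured by AlphaLISA bead assay after 16 h compound exposure of THP-1 cells; compounds (final up to 57.5 uM) added 1 h before LPS (250 ng/mL) and ATP (1.25 mM) stimulation; lower signal means less secretion.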
ELG1 repair inh: ELG1-dependent DNA repair inhibition. 2.3% of 330,000 active. HEK293T ELG1-luciferase reporter, luminescence, 16 h; DNA damage induced by 5-fluorouridine. Potency, µM (titrated, usually from 46.1 µM), hits mostly inhibitors; note: nearly all actives have a fitted effect of over 55% in size
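Reporter activity after DNA damage by 5-fluorouridine is monitored. Compound-treated cells incubate 16 hr at 37 °C, then ONE-Glo is added for 30 min before luminescence reading.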
DT40 TDP1 no CPT: qHTS for Inhibitors of human tyrosyl-DNA phosphodiesterase 1 (TDP1): qHTS in cells in absence of CPT | Potency, µM (top dose mostly 46.2 µM), actives largely listed as inhibitors | 15% of 420,000 active | DT40 Tdp1-/- hTDP1 cells, no CPT, ATP luminescence, 48 h; note: nearly all actives have a fitted effect of over 55% in size
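Luminescent ATP content (CellTiter-Glo) served as the growth readout. Knockout chicken DT40 cells expressing human TDP1 were exposed to compounds without camptothecin for a minimum 48 hr at 37 °C.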
DT40 TDP1 CPT: DT40-hTDP1 cell growth loss with CPT; chicken DT40 Tdp1-/-;hTDP1 cells + 20 nM CPT, ATP luminescence, 48 h; Potency, µM (series often up to 46.2 µM), actives largely listed as inhibitors; 12% of 420,000 active; AID 686979; note: nearly all actives have a fitted effect of over 55% in size
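Chicken DT40 Tdp1-/- cells complemented with human TDP1, 400 cells/well, exposed to compounds plus 20 nM camptothecin for at least 48 h at 37 C; viability read as ATP content by CellTiter-Glo luminescence.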
RORgamma inh: blocks mouse ROR gamma transcriptional activity. P51450. Drosophila S2 Gal4-RORgamma UAS-luciferase reporter, 20 h. Potency, µM (titrated, usually from 53.6 µM), actives largely listed as inhibitors. 5.4% of 310,000 active; note: nearly all actives have a fitted effect of over 60% in size
Target sequence (P51450 whole entry, looked up, the tested form may be a part): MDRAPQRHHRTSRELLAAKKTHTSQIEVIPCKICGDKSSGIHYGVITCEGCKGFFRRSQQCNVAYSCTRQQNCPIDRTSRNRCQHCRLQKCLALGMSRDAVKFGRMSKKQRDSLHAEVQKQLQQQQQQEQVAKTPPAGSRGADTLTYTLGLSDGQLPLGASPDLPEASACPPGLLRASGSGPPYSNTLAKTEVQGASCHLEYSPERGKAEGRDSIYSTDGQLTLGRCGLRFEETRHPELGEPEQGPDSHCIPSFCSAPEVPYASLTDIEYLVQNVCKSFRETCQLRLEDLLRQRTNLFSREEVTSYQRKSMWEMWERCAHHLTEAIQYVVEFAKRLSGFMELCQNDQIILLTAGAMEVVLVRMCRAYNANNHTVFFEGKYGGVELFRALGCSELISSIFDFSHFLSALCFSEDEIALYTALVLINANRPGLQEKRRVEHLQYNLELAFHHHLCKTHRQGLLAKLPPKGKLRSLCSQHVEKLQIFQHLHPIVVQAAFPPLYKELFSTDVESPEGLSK
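A Gal4/UAS one-hybrid system in insect cells: metallothionein-promoter Gal4–ROR gamma fusion plus Photinus luciferase reporter. Copper sulfate 700 uM final, 20 hr ambient incubation, luminescent detection after 10 min with reagent.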
Gal4-VP16 FLuc: Gal4-VP16 reporter inhibition counter-screen. AID 2546. 3.5% of 310,000 active. Potency, µM (doses to about 53.6 µM), actives largely listed as inhibitors. Drosophila S2 Gal4-VP16 UAS-luciferase, luminescence, 20 h;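 note: Gal4-VP16 expression switched on by copper sulfate through the metallothionein promoter; nearly all actives have a fitted effect of over 50% in size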
A number is an active result; . = inactive; ? = inconclusive; / = no result shown; [ ] = dose if it differs, or a comment. This is a sample that favours compounds with a hit; in the whole collection about 21% have one here. Unless noted, calls come from the whole dose curve; as a rule, active = well fitted curve in the direction sought with a large enough effect; inconclusive = small, poorly fitted or top-dose-only effect, or another doubt; inactive = no such curve, though single readings can be large; an effect the other way counts as inactive or inconclusive.

SMILES	IL-1B inflam inh	ELG1 repair inh	DT40 TDP1 no CPT	DT40 TDP1 CPT	RORgamma inh	Gal4-VP16 FLuc
COc1ccc2c(Cl)c(C(N)=O)sc2c1	.	.	.	.	.	.
O=C(CSc1nc2cc(Cl)ccc2s1)NC(=O)NCc1ccco1	.	.	?	.	?	.
Cc1nc2cc(NC(=O)Nc3ccccc3Cl)ccc2n1C	?	?	?	.	5µM	11µM
O=[N+]([O-])c1cc(S(=O)(=O)N2CCCC2)ccc1N/N=C/c1cccnc1	.	.	.	.	.	.
COc1ccc(S(=O)(=O)N2CCCCCC2)cc1NC(=O)CN(C)Cc1ccc2c(c1)OCO2	.	21µM	21µM	?	/	/
C#CCCC/C(=C\C(=O)N(C)[C@H](C(=O)N(C)[C@H](C(=O)N(C)[C@H](C(=O)N(C)[C@H](C(N)=O)C(C)C)C(C)C)C(C)C)C(C)C)OC	.	?	18µM	21µM	/	/
O=C(CN1C(=O)NC(c2ccccc2)(c2ccccc2)C1=O)NCCc1ccc(F)cc1	.	.	?	.	/	/
CC(=O)N1CCN(S(=O)(=O)c2ccc(C)cc2)C1c1ccc(N(C)C)cc1 (stereo not given)	.	.	?	.	.	.
O=C1NC[C@@H](CCCCN2C[C@H](Cc3ccccc3)N(CC3CCCCC3)C(=O)C2=O)N(CCc2ccccc2)C1=O	.	/	.	.	/	/
O=C(CNc1ccccc1Cl)c1ccc(Br)cc1	-77	.	?	?	.[1.91 µM]	?
Cc1cc(NS(=O)(=O)c2c(C)[nH]c(=O)[nH]c2=O)ccc1Br	.	.	.	.	.	.
Cc1cc(C)n(CC(O)COc2cccc(OCC(O)Cn3nc(C)cc3C)c2)n1 (stereo not given)	.	.	?	?	.	.
CC(C)c1ccc(NC(=O)c2cn(C3CCCCC3)c(=O)c3c2c2ccccc2n3C)cc1	/	/	.	.	/	/
COc1ccc(NC(=O)c2nc[nH]c2C(=O)N2CCN(c3ccccc3)CC2)cc1	.	.	?	.	5.6µM	11µM
CCOc1nc2c(c(=O)n(C)c(=O)n2C)n1Cc1ccccc1Cl	.	8.2µM	12µM	16µM	.[10 µM]	.
C#CCOc1ccc(C2C3=C(COC3=O)Nc3cc4c(cc32)OCO4)cc1OC (stereo not given)	.	.	1.03µM	0.82µM	.	.
CCOC(=O)C(/C(C)=N/NC(=O)C1CC1c1ccccc1)C(C)C (stereo not given)	.	.	.	.	.	.
Cc1ccc2sc(N3CCN(C(=O)CCS(=O)(=O)c4ccc(Cl)cc4)CC3)nc2c1C	/	/	2.3µM	4.1µM	/	/
COCCOC(=O)c1c(NC(=O)CN2CCCc3ccccc32)sc(C(N)=O)c1C	.	7.31µM	?	?	?	.
O=C(Nc1cccc(NC(=O)c2ccc(Cl)cc2Cl)c1)c1cccnc1	-54	.	?	?	.	.
N#CC(=C=[N-])C1=C(C#N)C(c2ccccc2F)C([n+]2ccccc2)C(O)(C2CC2)N1 (stereo not given)	.	.	.	.	.	.
O=C(/C=C/c1ccc2ccccc2n1)c1cc(Br)ccc1O	.	?	?	12µM	.	.
CC(C)(C)C(=O)Nc1ccc(C(=O)OC2CCCCC2)cc1	.	?	21µM	26µM	.	.
CCCCCCC(O)C/C=C/CCCCCCCC(=O)O (stereo not given)	/	/	/	/	.	.
CC1CCN(C(=O)c2[nH]cnc2C(=O)N[C@@H](Cc2ccccc2)C(=O)OC(C)(C)C)CC1	.	.	.	?	?	20µM
SMILES	IL-1B inflam inh	ELG1 repair inh	DT40 TDP1 no CPT	DT40 TDP1 CPT	RORgamma inh	Gal4-VP16 FLuc
CC(=O)c1ccc(N2CCN(C(=O)CCN3C(=S)NC(C)(C)CC3C)CC2)cc1 (stereo not given)	.	.	.	.	?	.
C=CC[C@@H]1C=C[C@@H](O/N=C(/C)CCC(=O)OC[C@@H]2O[C@H](C#Cc3ccccc3)C=C[C@@H]2Oc2ccc(C)cc2)[C@@H](CO)O1	/	/	/	/	.[10 µM]	.[10 µM]
COc1ccc(F)cc1-c1cc(NC(C)=O)c2ncc(-c3cc(OC)c(OC)c(OC)c3)n2c1	.	/	2.9µM	3.7µM	/	/
COC(=O)[C@@]12CCCCN1[C@H](c1ccc(-c3ccc(F)cc3)cc1)[C@H]1C(=O)N(C)C(=O)[C@H]12	.	?	23µM	?	/	/
Cc1ccc(-n2cc(C(=O)c3ccccc3O)cn2)cc1	.	?	?	.	11.2µM	?
CC(C)c1ccc(CN(C(=O)c2cccs2)C2CCS(=O)(=O)C2)cc1 (stereo not given)	.	.	?	?	.	.
O=C(c1cccc(S(=O)(=O)N2CCc3ccccc32)c1)N1CCN(c2ccccn2)CC1	.	?	23.1µM	?	.	.
COCCNC(=O)c1sc2ncccc2c1-n1c(C)ccc1C	/	/	?	18.4µM	/	/
COc1cccc(-n2nnnc2SCC(=O)Nc2ccc(C(C)=O)cc2)c1	.	.	23µM	26µM	.	.
COc1ccc(CCNc2nc3ccccc3n3nnnc23)cc1OC	.	?	.	.	.	.
COc1ccc(SCCN2CCN(CCc3ccccc3)CCC2=O)cc1	/	/	/	/	10µM	?
COc1ncc2nc(-c3cn(C)c4ccccc34)c(=O)n(CCC#N)c2n1	/	/	.	.	.	.
COc1ccc(-c2cnc(C)o2)cc1S(=O)(=O)Nc1c(C)cc(C)cc1C	/	/	23.1µM	16.4µM	/	/
CS(=O)c1ccccc1-c1nc(-c2cc(C(F)(F)F)cc(C(F)(F)F)c2)no1 (stereo not given)	.	.	13µM	10.3µM	.	.
CN(Cc1ccccc1)C(=O)c1[nH]cnc1C(=O)NCC(=O)OCc1ccccc1	.	.	.	.	11µM	.
COc1ccccc1/C=C/C=N/NC(=O)c1ccncc1	.	.	.	.	5.62µM	11.2µM
CCCCN1CCCC[C@H]1C(=O)Nc1c(C)cccc1C	/	/	.	.	.	.
CC(=O)c1ccc(N2CCN(C(=O)c3cc(S(=O)(=O)N4CCOCC4)ccc3C)CC2)cc1	.	.	.	.	/	/
Cc1cc2c3c(c1)C1(C(=O)N3C(C)(C)CC2C)C(C#N)=C(N)Oc2n[nH]c(C)c21 (stereo not given)	?	?	?	?	.	.
O=C(CSc1nc2ccccc2n1Cc1ccc(F)c(Cl)c1)N1CCN(c2ccc(F)cc2)CC1	/	/	9.2µM	18µM	/	/
O=C(NNc1ccccc1F)c1cccs1	/	/	?	.	/	/
Cc1ccc(S(=O)(=O)N2CCC[C@H]2C(=O)NC2=NCCS2)cc1	.	/	.	.	/	/
COC(=O)c1ccc2c(c1)c(-c1ccccc1)c(-c1ccccc1)n2C	.	.	.	.	/	/
